# Assay results taken from PubChem BioAssay (Tox21).
# Activity calls are given as the source filed them. Calls follow the shape of the dose curve; as a rule, active = well fitted curve in the direction sought with a large enough effect in the repeat runs; inconclusive = weak or mixed curves; inactive = flat fitted curve, though single readings scatter.
# Experiment: qHTS assay to test for compound auto fluorescence at 590 nm (red) in HEK293 cell free culture (AID 720683)
# Conditions: cell-free medium autofluorescence, Ex540/Em590 red; series mostly up to 91.3 µM; fluorescence, % of fluorescent control: at the top concentration
# Outline: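 Cell-free wells of DMEM with 10% FBS received compound, and intrinsic fluorescence was read at excitation/emission 540/590 nm. Values expressed as equivalence to Rose Bengal sodium.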
# % is scaled to controls: 0 for no effect and ±100 for the full control effect.
Compound,"fluorescence, % of fluorescent control",outcome
O=C(O)Cc1cn(-c2ccccc2)nc1-c1ccc(Cl)cc1,-0.562% [at 46 µM] (inactive),
O=C(O)c1cc(Cl)cc([N+](=O)[O-])c1Cl,0.379% (inactive),
Nc1nnc(-c2cccc(Cl)c2Cl)c(N)n1,0.215% [at 46 µM] (inactive),
CC(C(=O)O)c1ccc2c(c1)CC(=O)c1ccccc1S2 (stereo not drawn),0.126% [at 46 µM] (inactive),
COCCOC(=O)C1=C(C)NC(C)=C(C(=O)OC(C)C)C1c1cccc([N+](=O)[O-])c1 (stereo not drawn),-0.269% [at 46 µM] (inactive),
COc1ccc(-c2cc(=O)c3c(O)cc(O[C@@H]4O[C@H](CO[C@@H]5O[C@@H](C)[C@H](O)[C@@H](O)[C@H]5O)[C@@H](O)[C@H](O)[C@H]4O)cc3o2)cc1O,0.32% [at 46 µM] (inactive),
Cc1cccc(C)c1OCC(C)N (stereo not drawn),0.0258% [at 46 µM] (inactive),
CC(C)NCC(O)COc1ccc(COCCOC(C)C)cc1 (stereo not drawn),,inactive
C[C@@H]1O[C@@H](O[C@@H]2[C@@H](O)[C@H](OCCc3ccc(O)c(O)c3)O[C@H](CO[C@@H]3O[C@H](CO)[C@@H](O)[C@H](O)[C@H]3O)[C@H]2OC(=O)/C=C/c2ccc(O)c(O)c2)[C@H](O)[C@H](O)[C@H]1O,0.0356% (inactive),
C=C(C)C(=O)OCCNC(C)(C)C,0.0983% (inactive),
C=COCCOCCOCCOC=C,-0.0329% (inactive),
FC(F)(F)c1ccccc1-n1ccnc1,-0.187% [at 46 µM] (inactive),
CC(N)C(=O)OC(C)(C)Cc1ccc(Cl)cc1 (stereo not drawn),-0.68% [at 46 µM] (inactive),
CCO[Si](CCCS)(OCC)OCC,-0.21% (inactive),
NS(=O)(=O)c1ccc(NC(=O)CCC(=O)O)cc1,0.0821% [at 46 µM] (inactive),
O=C(/N=N/C(=O)OCc1ccccc1)OCc1ccccc1,-0.103% (inactive),
C#CC(C)N(C)C(=O)Nc1ccc(Cl)cc1 (stereo not drawn),-0.0624% (inactive),
CC(C)(C)NC(N)=O,-0.0628% (inactive),
